# High-throughput results as filed in PubChem BioAssay.
# HttQ103 aggreg: reduces HttQ103-GFP aggregates in PC12 cells | PC12 HttQ103-GFP aggregates, Acumen cytometry, 40 h | Potency, µM (titrated, usually from 46.1 µM), for inactives: at the highest dose activity change, negative = inhibition, actives largely listed as inhibitors | 220,000 compounds, 1.1% hits; active means well fitted curve in the direction sought with a large enough effect; inconclusive means small, poorly fitted or top-dose-only effect, or another doubt; inactive means no such curve, though single readings can be large; an effect the other way counts as inactive or inconclusive; further: potency means the concentration at half of the fitted maximal effect; on the % scale 0 is the no-effect control and ±100 the full control effect; nearly all actives have a fitted effect of over 60% in size
#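 Steps: seed 1500 PC12 HTTQ103-GFP cells/well; add tebufenozide, 100 nM final; add compound titration; add ATPLite reagent; quantify GFP aggregates by laser scanning cytometry.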
# GoLoco inh red: RGS12 GoLoco-Gai1 interaction inhibition | P63096 | Gai1:RGS12 GoLoco peptide FP, rhodamine, 10 min | Potency, µM (highest dose often 61.6 µM), inactives show at the top dose activity, negative = inhibition, usual class: inhibitors | 230,000 compounds, 0.44% hits; active means well fitted inhibition curve with a large enough effect, not every such curve was filed as active; inactive means no such curve, though single readings can be large or run the other way; further: potency means the concentration at half of the fitted maximal effect; on the % scale 0 is the no-effect control and ±100 the full control effect; nearly all actives have a fitted effect of over 30% in size
# ALDH1A1 inh: ALDH1A1 (human) enzyme inhibition. 220,000 compounds, 7.3% hits. Purified ALDH1A1, NADH fluorescence, propionaldehyde substrate. Potency, µM (series often up to 75.3 µM), for inactives: at the top dose activity, negative = inhibition, most hits filed as inhibitors;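 further: potency means the concentration at half of the fitted maximal effect; plate controls were no enzyme wells and a reference inhibitor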
# Target sequence (P00352 whole entry, looked up): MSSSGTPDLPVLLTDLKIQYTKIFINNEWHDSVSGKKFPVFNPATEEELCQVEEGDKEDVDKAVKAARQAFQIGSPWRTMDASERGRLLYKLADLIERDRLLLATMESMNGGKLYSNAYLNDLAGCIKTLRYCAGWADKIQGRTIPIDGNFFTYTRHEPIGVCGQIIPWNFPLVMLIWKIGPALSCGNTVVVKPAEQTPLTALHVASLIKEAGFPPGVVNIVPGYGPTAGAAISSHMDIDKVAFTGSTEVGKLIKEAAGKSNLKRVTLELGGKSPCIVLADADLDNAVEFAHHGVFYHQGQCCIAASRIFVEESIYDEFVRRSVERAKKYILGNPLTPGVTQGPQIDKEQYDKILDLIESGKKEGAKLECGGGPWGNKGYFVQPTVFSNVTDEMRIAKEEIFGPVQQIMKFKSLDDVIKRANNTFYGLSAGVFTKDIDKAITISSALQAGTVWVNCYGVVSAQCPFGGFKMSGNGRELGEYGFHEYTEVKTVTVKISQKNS
# HTT ATP protect: Huntington cell model cytoprotection by ATP luminescence; PC12 HTT-Q103 induced, cytoprotection, ATP luminescence, 40 h; 230,000 compounds, 0.14% hits; AID 1471; Potency, µM (top dose mostly 56.4 µM), for the others: cytoprotection (ATP increase), actives largely listed as activators; active means well fitted curve in the direction sought with a large enough effect; inconclusive means small, poorly fitted or top-dose-only effect, or another doubt; inactive means no such curve, though single readings can be large; an effect the other way counts as inactive or inconclusive; further: potency means the concentration at half of the fitted maximal effect; % of control where 0% means no effect; nearly all actives have a fitted effect of over 45% in size
#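 PC12 cells stably carrying ecdysone-inducible Htt exon 1 (Q103)–GFP were induced with 100 nM tebufenozide (final) alongside library compounds in a dose series. Cytoprotection was scored as retained ATP by ATPlite luminescence.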
# PNC inhibitor: perinucleolar compartment assembly inhibition. activity change (PNC), negative = inhibition, % at 10 µM. PC3M PTB-GFP, PNC prevalence imaging, 16 h; hits give low values. 140,000 compounds, 3.1% hits;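 active means readout at or below -70, meaning at least 70% loss of cells showing the perinucleolar compartment, a nuclear body marking cancer cells; inconclusive means readout between -30 and a set limit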;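 further: plate controls were DMSO wells for no effect and camptothecin positive control wells for full effect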
#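 Compounds are pinned in duplicate onto adhered PC3M cells stably expressing GFP-tagged PTB and incubated 16 h at 37 C. Cells are then fixed, nuclei stained with Hoechst, and PNC-positive cells counted.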
# HPGD inh: inhibitors of human 15-hydroxyprostaglandin dehydrogenase (HPGD); purified HPGD, NADH fluorescence kinetic, PGE2 substrate; P15428; Potency, µM, inactives show top-dose activity change, negative = inhibition, most hits filed as inhibitors; 150,000 compounds, 4.3% hits; AID 894; further: potency means the concentration at half of the fitted maximal effect; on the % scale 0 is the no-effect control and ±100 the full control effect
# Target sequence (P15428 whole entry, looked up): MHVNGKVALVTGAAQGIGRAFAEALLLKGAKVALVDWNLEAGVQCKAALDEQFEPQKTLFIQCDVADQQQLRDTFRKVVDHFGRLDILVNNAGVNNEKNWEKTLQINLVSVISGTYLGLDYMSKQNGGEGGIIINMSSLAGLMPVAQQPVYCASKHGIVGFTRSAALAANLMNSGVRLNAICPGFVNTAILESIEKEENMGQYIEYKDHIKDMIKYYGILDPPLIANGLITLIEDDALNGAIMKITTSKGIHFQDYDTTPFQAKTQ
#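 20 nM HPGD preincubated 15 min at room temperature with compound in 50 mM Tris-HCl pH 8, 0.01% Tween 20. Started with 1 mM NAD+ and 30 uM prostaglandin E2; NADH fluorescence (360/450 nm) read 5 times over 30-s intervals, last minus first.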
# * = called active by the depositor; ? = inconclusive; . = no result shown; [ ] = remark or other dose. An excerpt weighted towards active compounds, which were near 11% of everything screened. Unless noted, the call rests on the fitted dose curve; in most records, active means well fitted inhibition curve with a large enough effect (not every such curve was filed as active); inconclusive means small, poorly fitted or top-dose-only effect, or another doubt; inactive means no such curve, though single readings can be large or run the other way.
SMILES,HttQ103 aggreg,GoLoco inh red,ALDH1A1 inh,HTT ATP protect,PNC inhibitor,HPGD inh
O=C(N/N=C/c1cc(O)ccc1[N+](=O)[O-])c1ccc2c(c1)OCCO2,-1.7%[9.22 µM],5.5%,.,-58.3%[10 µM],.,.
C=CCOn1c(C)c(C(C)=O)c2c3no[n+]([O-])c3ccc21,22.4µM*,6.1%,8.4%,6.9%[10 µM],9.1,-9.6%
O=C(c1cc(-c2ccco2)on1)N1CCc2ccccc2C1,19.7%,82.7%,7.94µM*,-8.8%,-27.1,11.2µM*
CCCN(CCC)C(=O)C1CC(=O)OC12CCCCC2 (centres undefined),.,11.0%,-2.2%,.,.,.
Cc1cccc(C2=NN(c3ccccc3)[C@H](CO)[C@H]2C)c1,.,16.2%[88.7 µM],?,-125.3%,.,?
Cc1cc(=O)n(CC=C(Cl)Cl)c2ccccc12,4.6%[9.22 µM],-9.0%,?,-19.4%,?,7.94µM*
COc1ccc(C(O)CNc2ccc(C)cc2)cc1 (centres undefined),14.8%,9.7%,20µM*,-7.9%,-4.6,-11.1%
CCCCCn1c(SCCc2ccccc2)nc2c1c(=O)[nH]c(=O)n2C,-7.4%,8.7%,?,-4.7%[10 µM],22.2,-11.6%
CCCCn1c(SCC(=O)NCc2ccco2)nnc1-c1ccoc1C,2.2%,13.3%,-11.6%,-12.3%,36.4,-7.7%
CCN(CC(=O)O)CC(=O)O,.,1.4%[14.2 µM],-4.3%[13.5 µM],-5.3%[10 µM],.,-11.0%
Oc1ccc(Cl)cc1CNc1ccc(Br)cn1,?,8.9%,5.1%,?,?,14.1µM*
Cn1c(-c2cccc([N+](=O)[O-])c2)cnc1NCc1cccc([N+](=O)[O-])c1,-3.8%[9.22 µM],-3.0%,4.74µM*,9.6%[10 µM],.,.
Cn1c(-c2ccc3c(c2)OCO3)cnc1NCc1ccc(Cl)cc1,-22.3%,-5.5%,?,-15.2%,?,?
O=C(c1cnn(C(=O)c2cccc(S(=O)(=O)N3CCOCC3)c2)c1)c1ccccc1O,-23.4%,1.4%,3.55µM*,-10.8%,.,.
O=C(CC1(O)C(=O)N(Cc2ccccc2Cl)c2ccccc21)c1ccco1 (centres undefined),-11.8%,8.1%,1.26µM*,-14.7%[0.074 µM],?,-1.3%
CCCN(Cc1cc2cc(C)ccc2[nH]c1=O)C(=O)c1cccc(OC)c1,10µM*,-8.8%,?,-26.5%[0.074 µM],-5.2,?
Cc1cc(C)c(C#N)c(SCC(=O)c2cccs2)n1,-3.9%,7.8%,?,-17.4%,?,15.8µM*
COc1ccc2cc(Br)ccc2c1CC(=O)NC(C)(C)C,-4.7%,-20.2%,-2.8%,-10.5%[10 µM],-3.4,-12.6%
CN1C(=O)C(O)(CC(=O)c2cccc(-n3cccc3)c2)c2ccccc21 (centres undefined),4.5%,3.4%,?,-24.1%,-19.7,-19.7%
Cc1cc(C)cc(NC(=O)C2CCCN(c3nc(C)cc(C)n3)C2)c1 (centres undefined),7.1%,6.2%,1.1%,5.1%,-1.7,-1.4%
Cc1cccc(-n2c(=O)c3c(n4cnnc24)-c2ccccc2CC32CCCCC2)c1,14.0%,-9.7%,1.5%,-25.9%,45.2,-2.4%
O=C(CCc1n[nH]c(=O)[nH]c1=O)N1CCCCC1,-8.0%,-3.4%,4.47µM*,-12.8%,-14.8,-18.8%
NS(=O)(=O)c1ccc(Cl)cc1[N+](=O)[O-],-26.2%[9.22 µM],-16.3%,.,2.4%[10 µM],.,.
Oc1ccc2ccccc2c1N=Nc1ccccn1,?,30.5%,?,-76.3%,14.7,31.6µM*
CC(=O)Nc1ccc(N/C=C/C(=O)c2ccco2)cc1,8.6%,59.0%,4.47µM*,-15.6%,?,25.1µM*
SMILES,HttQ103 aggreg,GoLoco inh red,ALDH1A1 inh,HTT ATP protect,PNC inhibitor,HPGD inh
Cc1ccc(NNC2CC(=O)N(c3cccc(Cl)c3)C2=O)cc1 (centres undefined),5.6%,10.3%,25.1µM*,-27.1%,.,.
CCOC(=O)c1c(NC(=O)CCC(=O)N2CCOCC2)sc2c1CC(C)(C)OC2,0.1%,-10.8%,?,-9.2%,?,-7.6%
C[C@@]12C[C@H](O)C3[C@H](CCC4=CC(=O)CC[C@]43C)[C@H]1CC[C@@H]2c1csc(-c2ccccc2)n1 (some centres undefined),.,5.9%[14.2 µM],3.2%[13.5 µM],.,.,-15.2%
CCCSC1=C(C#N)C(c2ccc(Cl)cc2Cl)CC(=O)N1 (centres undefined),-17.9%,6.0%,20µM*,2.7%[10 µM],?,31.6µM*
O=C(CNC(=O)c1ccco1)Nc1ccc(F)cc1,-4.1%,1.8%,6.2%,-7.8%[10 µM],.,.
CC(=O)N(CCC(Cc1ccccc1)c1ccco1)Cc1ccco1 (centres undefined),-4.9%[9.22 µM],9.7%,.,26.6%[10 µM],.,.
CSc1nc(N(C)NC(=O)c2ccc(F)cc2)c2ccccc2n1,-14.0%,30.3%,16.9%,-33.4%[10 µM],-82.6*,-0.8%
Cn1cnnc1Sc1ccc(C(=O)NCCC(c2ccccc2)c2ccccc2)cc1[N+](=O)[O-],-3.5%,-16.6%,20µM*,?,-18.9,-19.6%
C1CCc2nnc(-c3nnc4n3CCCCC4)n2CC1,-3.2%,4.7%,6.2%,28.6%[10 µM],-19.0,-8.1%
O=C1[O][Bi][O]c2ccccc21,-7.2%,-3.5%,.,-0.9%,.,.
CN(C)c1ccc(/C=N/NC(=O)c2ccc3nc[nH]c3c2)cc1,3.5%[9.22 µM],10.7%,17.8µM*,0.3%[10 µM],.,.
NC(=O)c1cccnc1Nc1ccccc1Cl,-4.0%,3.3%,-9.6%,.,4.5,0.4%
O=C(O)/C=C/C(=O)Nc1ccc(S(=O)(=O)N2CCCC2)cc1,-16.6%,-4.8%,22.4µM*,-5.7%,.,.
CCOC(=O)N1CCC(NC(=O)Cn2cc3c(n2)CCC(C)C3)CC1 (centres undefined),-11.7%,-16.1%,1.4%,8.5%[10 µM],150.0,-10.4%
O=C(NCCN1CCCCCC1)C1CCC(CNS(=O)(=O)c2cccc3cccnc23)CC1 (centres undefined),0.1%,3.3%,12.6µM*,-6.8%,9.5,-14.8%
O=C(Nc1cccc(-c2nc3cccnc3s2)c1)c1cccnc1Cl,-0.4%[9.22 µM],4.5%,.,21.9%[10 µM],.,.
O=Cc1cn(CC(=O)N2CCCc3ccccc32)c2ccccc12,5.1%,6.0%,?,19.8%[10 µM],-100.0*,-8.5%
